From PubChem
Only some compounds are listed: those with a hit (about 19% of all), similar ones and a draw of the others.
ELG1 repair inh = ELG1-dependent DNA repair inhibition. HEK293T ELG1-luciferase reporter, luminescence, 16 h; DNA damage induced by 5-fluorouridine. Potency, µM (highest dose often 46.1 µM), without a hit: top-dose activity change, negative = inhibition, actives largely listed as inhibitors. 330,000 compounds, 2.3% hits; also: potency is read from the fitted curve at half-maximal effect; nearly all actives have a fitted effect of over 55% in size
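DMSO vehicle served as the neutral condition. Each well held 2,000 cells given 5-fluorouridine plus compound; after 16 hr at 37 °C/5% CO2, ONE-Glo was added and luciferase measured 30 min later.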
IL-1B inflam inh = inhibitors of inflammasome signaling (IL-1 beta secretion); THP-1 LPS/ATP IL-1B secretion, AlphaLISA, 16 h; hits give low values; activity change, % at 57.5 µM; 360,000 compounds, 4.7% hits; in the data active = activity change below about -50%; inconclusive = mostly about -30% to -49%
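THP-1 cells pretreated 1 hr with compounds (up to 57.5 uM final), then stimulated with LPS (250 ng/mL final) plus ATP (1.25 mM final); secreted IL-1B measured by AlphaLISA after 16 hr, decreased signal indicating inhibition.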
DT40 TDP1 CPT = DT40-hTDP1 cell growth loss with CPT. 420,000 compounds, 12% hits. Potency, µM (doses to about 46.2 µM), inactives show at the top dose activity change, negative = growth inhibition, hits mostly inhibitors. chicken DT40 Tdp1-/-;hTDP1 cells + 20 nM CPT, ATP luminescence, 48 h; also: potency is read from the fitted curve at half-maximal effect; nearly all actives have a fitted effect of over 55% in size
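Chicken DT40 Tdp1-/- cells stably complemented with human TDP1 were seeded at 400 cells/well in medium containing 20 nM camptothecin, exposed to pin-transferred compounds, and grown at 37 °C for at least 48 hr. Viability was read as ATP luminescence.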
DT40 TDP1 no CPT = qHTS for Inhibitors of human tyrosyl-DNA phosphodiesterase 1 (TDP1): qHTS in cells in absence of CPT; DT40 Tdp1-/- hTDP1 cells, no CPT, ATP luminescence, 48 h; Potency, µM (series often up to 46.2 µM), for the others: top-dose activity change, negative = growth inhibition, usual class: inhibitors; 420,000 compounds, 15% hits; also: potency is read from the fitted curve at half-maximal effect; nearly all actives have a fitted effect of over 55% in size
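Camptothecin absent (DMSO only). Human TDP1-complemented DT40 knockout cells, 400 cells/well, 37 °C for minimum 48 hr; ATP measured via CellTiter-Glo, 30 min dark incubation, luminescence.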
HT1080 IDH1KD tx = HT-1080 IDH1 knockdown cell toxicity (counter line); HT-1080 IDH1 knockdown viability, ATP luminescence, 48 h; Potency, µM (series often up to 46.1 µM), for the others: at the top dose activity, negative = toxicity, usual class: cytotoxic; 360,000 compounds, 2% hits; AID 686971;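 also: potency is read from the fitted curve at half-maximal effect; 0% = DMSO wells and -100% = cell-free medium wells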
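HT-1080-IDH1KD cells (IDH1 knocked down), 750/well in RPMI with 5% FBS, treated with compound 48 h at 37 degrees C. Viability by CellTiter-Glo luminescence, normalised to DMSO and no-cell wells; concentration-response curves classed.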
HT1080NT lethal = kills 2HG-producing HT-1080-NT fibrosarcoma cells; HT-1080-NT fibrosarcoma viability, CellTiter-Glo ATP luminescence, 48 h; Potency, µM (doses to about 46.1 µM), inactives show top-dose activity, negative = less viability, usual class: cytotoxic; 360,000 compounds, 1.6% hits;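 also: NT is the 2HG producing partner of a matched IDH1 knockdown line; potency is read from the fitted curve at half-maximal effect; 0% = DMSO-treated cells and -100% = media-only wells without cells; nearly all actives have a fitted effect of over 55% in size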
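A 48-hour cytotoxicity screen used HT-1080-NT cells plated 2 hours before compound delivery. ATP-based CellTiter-Glo luminescence measured viability, normalized to DMSO and no-cell controls.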
Active calls of the source: *; ? = inconclusive; / = no result given. Unless noted, calls follow the shape of the dose curve; as a rule, active = well fitted curve in the direction sought with a large enough effect; inconclusive = small, poorly fitted or top-dose-only effect, or another doubt; inactive = no such curve, though single readings can be large; an effect the other way counts as inactive or inconclusive. Unless noted, % is scaled to controls: 0 for no effect and ±100 for the full control effect.

SMILES	ELG1 repair inh	IL-1B inflam inh	DT40 TDP1 CPT	DT40 TDP1 no CPT	HT1080 IDH1KD tx	HT1080NT lethal
Cc1cccc(C)c1NC(=O)C(c1ccnc2ccccc12)N1CCN(CCN(C)C)CC1 (stereo not given)	/	39	4.6µM*	5.2µM*	0%	-12%
Cc1ccc(/C=C(\C#N)C(=O)N2CCCC2)c(C)c1	?	-87*	-10%	?	?	0%
Cc1cccc(C(=O)Nc2nnc(S(=O)(=O)N3CCCc4ccccc43)s2)c1	/	/	?	16µM*	/	/
Cc1ccc(S(=O)(=O)NCC2NCCc3ccccc32)cc1 (stereo not given)	-10%	-1	-9%	23µM*	8%	13%
CCCc1cc(=O)[nH]c(SCC(=O)Nc2cc(S(=O)(=O)N3CCCCC3)ccc2C)n1	6%	0	-20%	13%	15µM*	10µM*
CC(=O)OC1CC[C@]2(C)C(CC(OC(C)=O)[C@@]3(C)C4=CC(=O)OC(c5ccoc5)[C@]4(C)CCC23)C1(C)C (stereo not given in full)	/	/	?	21µM*	/	/
COc1cccc(NC(=O)CN(C)C(=O)/C=C/c2cn(-c3ccccc3)nc2-c2ccc(OC)c(OC)c2)c1	/	-24	?	18µM*	-7%	-9%
CC(=O)CSc1ncnc2sc3c(c12)CCCC3	-8%	23	-17%	?	-14%	-17%
NC(=O)c1csc(C2OC(CO)C(O)C2O)n1 (stereo not given)	/	94	0.046µM*	0.026µM*	-22%	-9%
Cc1cccc(C)c1N1CCN(S(=O)(=O)c2ccc(F)cc2)CC1	-16%	-9	?	16µM*	0%	-1%
CN(C(=O)CSc1cc(C(=O)c2nccn2C)c2ccccc2n1)c1ccccc1	-28%	-56*	15µM*	18µM*	-28%	-26%
CCOc1ccc(CCNC(=O)CSc2nc3ccccc3nc2Cc2ccc(C)cc2)cc1OCC	/	/	-29%	-21%	/	/
CC(=O)Nc1cccc(N/C(N)=N/c2nc(C)cc(C)n2)c1	-7%	35	26µM*	-12%	-8%	-13%
O=C(Nc1ccc2c(c1)nc1n2CCN(C2CCCCC2)C1)c1ccco1	?	-23	?	?	-29%	-17%
O=C(Nc1ccc(F)cc1F)N1CCCN(c2ccc(C(F)(F)F)cn2)CC1	?	?	?	?	13µM*	?
Cc1nc2ccc(NC(=O)c3cc([N+](=O)[O-])cc([N+](=O)[O-])c3Cl)cc2s1	?	?	5.2µM*	6.5µM*	-17%	7%
CC(=O)C(Sc1ncnc2sc3c(c12)CCCC3)C(C)=O	?	27	13µM*	?	-25%	?
COc1cccc(/C=N/Nc2nccnc2Cl)c1O	?	111	3.3µM*	4.6µM*	?	?
CC(C)c1c(O)ccc2c1CC[C@H]1C(C)(C)CCC[C@]21C	/	?	13µM*	?	?	?
c1ccc(COc2ccc(OCCCCN3CCCC3)cc2)cc1	?	-7	?	23µM*	-15%	-1%
CCOC(=O)c1cccc(NC(=O)Nc2c(C)n(C)n(-c3ccccc3)c2=O)c1	/	/	0%	-6%	/	/
COc1cc(NC(=O)Cn2nc3c(cc2=O)CC(C)CC3)cc(OC)c1OC (stereo not given)	/	/	-15%	-26%	/	/
Cc1cc(NC(=O)CCN2C(=O)C3C4C=CC(C4)C3C2=O)c2ccccc2n1 (stereo not given)	?	-5	?	21µM*	-11%	-10%
Cc1ccc(NC(=O)CCC(=O)N/N=C/c2ccccc2O)cc1	?	112	10µM*	15µM*	?	?
